# Laboratory results as given in PubChem BioAssay (EPA / NIEHS).
# Where “and” joins values, the source holds several entries; their conditions need not be identical. Identical values can stand only once. Inconclusive results are not listed. Calls of active or inactive are those of the source. The calls were made as follows, unless noted: active = hit-call score of the fitted dose curve at least 0.9, where 1 is the maximum; inconclusive = response in the unintended direction; inactive = score below 0.9.
# How the values were obtained:
# [1] = biological target: Cellular tumor antigen p53 (Homo sapiens) (UniProt P04637); experiment: TOX21_p53_BLA_p3_ratio: Tox21 HCT-116 p53 Agonism Beta-lactamase Assay, Ratio, Phase 3 (AID 2283596)
# Outline: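 HCT116 p53-bla cells (4000/well) given compound in DMSO (217-fold dilution) after 5 h, incubated 16 h at 37C. CCF4-AM substrate 2 h at room temperature; 460/530 nm emission ratio, gain fitted against DMSO.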
# [2] = TOX21_p53_BLA_p4_viability: Viability Assessment in the Tox21 HCT-116 p53 Agonism Beta-lactamase Assay, Phase 4 (AID 2283597);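 also: hits lower the luminescence signal meaning cytotoxicity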
# Outline: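 Following a 16 h exposure at 37C, the treated HCT116 wells were first read for the FRET ratio. They were then lysed with CellTiter-Glo, and ATP luminescence was recorded after 30 min at room temperature.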
# [3] = biological target: Cellular tumor antigen p53 (Homo sapiens) (UniProt P04637); experiment: TOX21_p53_BLA_p5_ratio: Tox21 HCT-116 p53 Agonism Beta-lactamase Assay, Ratio, Phase 5 (AID 2283599)
# Outline: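 HCT-116 cells carrying a p53-inducible beta-lactamase reporter were seeded at 4000 cells/well and dosed after 5 h with compound in DMSO (217-fold dilution). After 16 h at 37C, CCF4-AM substrate was added for 2 h, and the 460/530 nm emission ratio was scored as gain-of-signal versus DMSO.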
# [4] = biological target: Cellular tumor antigen p53 (Homo sapiens) (UniProt P04637); experiment: TOX21_p53_BLA_p4_ratio: Tox21 HCT-116 p53 Agonism Beta-lactamase Assay, Ratio, Phase 4 (AID 2283601)
# Outline: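 HCT116 cells carrying an inducible beta-lactamase reporter were plated at 4000 cells/well, rested 5 h, then exposed to compounds in DMSO (217-fold dilution) for 16 h at 37C. CCF4-AM substrate was loaded 2 h at room temperature; 460/530 nm emission ratio scored gain-of-signal versus DMSO.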
# [5] = TOX21_p53_BLA_p5_viability: Viability Assessment in the Tox21 HCT-116 p53 Agonism Beta-lactamase Assay, Phase 5 (AID 2283600)
# Outline: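 After the 460/530 nm beta-lactamase measurement, the wells received an ATP-detection luciferase reagent; signal was read 30 min later at RT. Compound treatment lasted 16 h on cells pre-incubated 5 h post-seeding.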
# [6] = Tanguay_ZF_120hpf_MORT_legacy: (Legacy) Oregon State University Tanguay Lab 120 Hour Post-fertilization zebrafish Assay for Mortality (AID 2283633);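 as to AC50: fitted as increase in binary mortality versus DMSO negative control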
# Outline: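 Static waterborne exposure from 6 to 120 hpf at 28C of single dechorionated wild-type (5D) embryos per well, 0.64% DMSO final. Death recorded present/absent by brightfield at 24 and 120 hpf.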
# [7] = Tanguay_ZF_120hpf_YSE_legacy: (Legacy) Oregon State University Tanguay Lab 120 Hour Post-fertilization zebrafish Assay for Yolk Sac Edema (AID 2283634)
# Outline: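 Presence or absence of yolk sac edema was recorded at 120 hpf in surviving larvae. These were wild-type Tropical 5D embryos, chorion removed at 4 hpf, held in static exposure at 28C from 6 hpf with 0.64% DMSO vehicle.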
# [8] = Tanguay_ZF_120hpf_AXIS_legacy: (Legacy) Oregon State University Tanguay Lab 120 Hour Post-fertilization zebrafish Assay for Body Axis Malformation (AID 2283635)
# Outline: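 Binary scoring of axis defects at 120 hpf under brightfield, fitted positive versus DMSO. Tropical 5D embryos, chorion removed by pronase at 4 hpf, were singly exposed in sealed, dark plates at 28C from 6 hpf; DMSO 0.64% final.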
# [9] = Tanguay_ZF_120hpf_EYE_legacy: (Legacy) Oregon State University Tanguay Lab 120 Hour Post-fertilization zebrafish Assay for Eye Malformation (AID 2283636);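 also: binary presence or absence of eye malformation scored by brightfield in 120 hpf larvae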
# Outline: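 Dechorionated wild-type Tropical 5D zebrafish embryos were exposed statically from 6 hpf, one per well, to 120 hpf at 28C in sealed, foil-covered plates with 0.64% DMSO. Eye malformation was scored present/absent by brightfield microscopy against DMSO controls.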
# [10] = Tanguay_ZF_120hpf_SNOU_legacy: (Legacy) Oregon State University Tanguay Lab 120 Hour Post-fertilization zebrafish Assay for Snout Malformation (AID 2283637)
# Outline: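 Tropical 5D wild-type zebrafish embryos, dechorionated with pronase at 4 hpf, were exposed singly from 6 hpf to 120 hpf statically at 28C in 0.64% DMSO. Snout malformation was scored present/absent by brightfield microscopy, fitted against DMSO.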
# [11] = Tanguay_ZF_120hpf_JAW_legacy: (Legacy) Oregon State University Tanguay Lab 120 Hour Post-fertilization zebrafish Assay for Jaw Malformation (AID 2283638)
# Outline: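 Binary jaw-malformation call at 120 hpf by brightfield microscopy. Embryos (Tropical 5D strain, chorion removed at 4 hpf) were dosed statically at 6 hpf, one per well, at 28C with 0.64% DMSO. Embryos that died were not scored.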
# [12] = Tanguay_ZF_120hpf_OTIC_legacy: (Legacy) Oregon State University Tanguay Lab 120 Hour Post-fertilization zebrafish Assay for Otic Vesicle Malformation (AID 2283639)
# Outline: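 Tropical 5D wild-type zebrafish embryos statically exposed in 0.64% DMSO at 28C until 120 hpf; 5uM trimethyltin chloride as positive control. Otic vesicle malformation scored present/absent by brightfield; dead embryos not scored; gain fitted versus DMSO.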
# [13] = Tanguay_ZF_120hpf_PE_legacy: (Legacy) Oregon State University Tanguay Lab 120 Hour Post-fertilization zebrafish Assay for Pericardial Edema (AID 2283640)
# Outline: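 Scoring was binary, by brightfield microscopy at 120 hpf, and skipped where mortality occurred. Wild-type embryos were kept under sealed, foil-covered static exposure at 28C in 0.64% (vol/vol) DMSO.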
# [14] = Tanguay_ZF_120hpf_SOMI_legacy: (Legacy) Oregon State University Tanguay Lab 120 Hour Post-fertilization zebrafish Assay for Somite Malformation (AID 2283647)
# Outline: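 Binary somite-defect scoring at 120 hpf, omitted for embryos that died, in wild-type (Tropical 5D) zebrafish with chorion removed by pronase at 4 hpf; static exposure began 6 hpf, single embryos per well, 28C, 0.64% DMSO; fitted positive versus DMSO.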
# [15] = Tanguay_ZF_120hpf_PFIN_legacy: (Legacy) Oregon State University Tanguay Lab 120 Hour Post-fertilization zebrafish Assay for Pectoral Fin Malformation (AID 2283648);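 also: each larva judged yes or no for fin defect by brightfield with dead larvae skipped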
# Outline: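 Tropical 5D wild-type embryos, dechorionated with pronase at 4 hpf, were placed singly in wells at 6 hpf and statically exposed until 120 hpf at 28C, sealed and dark, with 0.64% (vol/vol) final DMSO; pectoral fin malformation scored present/absent.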
# [16] = Tanguay_ZF_120hpf_PIG_legacy: (Legacy) Oregon State University Tanguay Lab 120 Hour Post-fertilization zebrafish Assay for Pigmentation Malformation (AID 2283650)
# Outline: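 Tropical 5D wild-type zebrafish embryos, dechorionated with pronase at 4 hpf, were exposed singly from 6 hpf to 120 hpf statically at 28C in sealed, dark plates with 0.64% DMSO; pigmentation scored present/absent by brightfield microscopy, fitted against DMSO.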
# [17] = Tanguay_ZF_120hpf_CIRC_legacy: (Legacy) Oregon State University Tanguay Lab 120 Hour Post-fertilization zebrafish Assay for Circulatory Malformation (AID 2283651)
# Outline: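 Dechorionated wild-type 5D zebrafish embryos, one per well, statically exposed from 6 to 120 hpf at 28C with 0.64% DMSO; circulatory malformation scored present/absent by brightfield microscopy at 120 hpf, dead embryos excluded.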
# [18] = Tanguay_ZF_120hpf_CFIN_legacy: (Legacy) Oregon State University Tanguay Lab 120 Hour Post-fertilization zebrafish Assay for Caudal Fin Malformation (AID 2283649)
# Outline: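 Binary brightfield scoring of caudal fin defects at 120 hpf after static, light-shielded exposure at 28C from 6 hpf. Tropical 5D embryos, chorion removed with pronase at 4 hpf, final DMSO 0.64%.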
# [19] = read-out: solute carrier (SLC22A6), SLC22A6 (gene 9356); experiment: LTEA_HepaRG_SLC22A6: Life Technologies and Expression Analysis (LTEA) Assay for solute carrier (SLC22A6) using HepaRG (AID 2283653; active = hit-call score of the fitted dose curve at least 0.9, where 1 is the maximum; inactive = score below 0.9); settings: mRNA level, 48 h; actives raise or lower the signal
# Outline: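 SLC22A6 transcript was measured by TaqMan qRT-PCR, normalized to three housekeeping genes, after 48 h duplicate exposure of HepaRG cells (100 uM top, half-log steps, 0.5% DMSO); bidirectional fit against vehicle.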
# Cellular tumor antigen p53 (Homo sapiens), sequence (P04637 whole entry, looked up): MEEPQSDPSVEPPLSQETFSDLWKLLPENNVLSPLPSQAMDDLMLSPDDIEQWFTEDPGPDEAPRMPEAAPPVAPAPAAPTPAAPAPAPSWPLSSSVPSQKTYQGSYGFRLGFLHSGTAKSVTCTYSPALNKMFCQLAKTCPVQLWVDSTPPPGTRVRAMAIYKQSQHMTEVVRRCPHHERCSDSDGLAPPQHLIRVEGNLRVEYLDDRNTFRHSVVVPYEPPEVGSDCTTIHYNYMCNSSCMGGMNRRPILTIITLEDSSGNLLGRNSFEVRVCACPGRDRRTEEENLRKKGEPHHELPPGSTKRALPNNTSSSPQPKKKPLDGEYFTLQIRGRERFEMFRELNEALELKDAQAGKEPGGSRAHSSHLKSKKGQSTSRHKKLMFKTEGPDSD
smiles,measurement,setting,value
COc1ccccc1OC,outcome,[1],inactive
same,outcome,[2],inactive
same,outcome,[3],inactive
same,outcome,[4],inactive
COP(=S)(OC)Oc1cc(Cl)c(Br)cc1Cl,AC50,[1],46.8 µM (active)
same,outcome,[2],inactive
same,outcome,[3],inactive
same,AC50,[4],79.6 µM (active)
COP(=O)(OC)O/C(=C\Cl)c1cc(Cl)c(Cl)cc1Cl,outcome,[1],inactive
same,outcome,[2],inactive
same,outcome,[3],inactive
same,outcome,[4],inactive
CCN1CCC2(CC1)COc1cc3c(cc12)N(C(=O)c1ccc(-c2ccc(-c4nnc(C)o4)cc2C)cc1)CC3,outcome,[1],inactive
same,AC50,[2],45.7 µM (active)
same,outcome,[3],inactive
same,AC50,[5],64.2 µM (active)
same,AC50,[4],57.4 µM (active)
same,outcome,[6],inactive
same,outcome,[7],inactive
same,outcome,[8],inactive
same,outcome,[9],inactive
same,outcome,[10],inactive
same,outcome,[11],inactive
same,outcome,[12],inactive
same,outcome,[13],inactive
same,outcome,[14],inactive
same,outcome,[15],inactive
same,outcome,[16],inactive
same,outcome,[17],inactive
CCCCOCCOC(C)=O,outcome,[1],inactive
same,outcome,[2],inactive
same,outcome,[3],inactive
same,outcome,[4],inactive
Nc1cccc2ccccc12,outcome,[1],inactive
same,outcome,[2],inactive
same,outcome,[3],inactive
same,outcome,[4],inactive
CCC[CH2][Sn]([Cl])([Cl])[Cl],outcome,[1],inactive
same,outcome,[3],inactive
same,outcome,[5],inactive
same,outcome,[4],inactive
CCOP(OCC)OCC,outcome,[1],inactive
same,outcome,[2],inactive
same,outcome,[3],inactive
same,outcome,[4],inactive
COc1ccc(C=O)cc1OC,outcome,[1],inactive
same,outcome,[3],inactive
same,outcome,[5],inactive
same,outcome,[4],inactive
C=CC(=O)OCCCCCC(C)C,outcome,[1],inactive
same,outcome,[2],inactive
same,outcome,[3],inactive
same,outcome,[5],inactive
same,outcome,[4],inactive
same,outcome,[6],inactive
same,outcome,[7],inactive
same,outcome,[8],inactive
same,outcome,[9],inactive
same,outcome,[10],inactive
same,outcome,[11],inactive
same,outcome,[12],inactive
same,outcome,[13],inactive
same,outcome,[14],inactive
same,outcome,[15],inactive
same,outcome,[18],inactive
same,outcome,[17],inactive
Cn1sc(Cl)cc1=O,outcome,[1],inactive
same,outcome,[3],inactive
same,outcome,[5],inactive
same,outcome,[4],inactive
same,AC50,[6],25.7 µM (active)
same,outcome,[9],inactive
same,outcome,[11],inactive
same,outcome,[12],inactive
same,outcome,[13],inactive
same,outcome,[15],inactive
same,outcome,[18],inactive
same,outcome,[16],inactive
COc1ccc(C=O)cc1,outcome,[1],inactive
same,outcome,[2],inactive
same,outcome,[3],inactive
same,outcome,[4],inactive
Cc1ccccc1N,outcome,[1],inactive
same,outcome,[2],inactive
same,outcome,[3],inactive
same,outcome,[5],inactive
same,outcome,[4],inactive
same,outcome,[6],inactive
same,outcome,[7],inactive
same,outcome,[9],inactive
same,outcome,[10],inactive
same,outcome,[11],inactive
same,outcome,[13],inactive
same,outcome,[14],inactive
same,outcome,[15],inactive
same,outcome,[18],inactive
same,outcome,[16],inactive
same,outcome,[17],inactive
COc1cccc(C=O)c1,outcome,[1],inactive
same,outcome,[3],inactive
same,outcome,[5],inactive
same,outcome,[4],inactive
CC(C)(c1ccccc1)c1ccc(O)c(C(C)(C)c2ccccc2)c1,AC50,[1],80.6 µM (active) and 83.7 µM (active)
same,AC50,[2],12.1 µM (active) and 16.6 µM (active)
same,AC50,[3],73.6 µM (active) and 51.9 µM (active)
same,AC50,[5],39.1 µM (active) and 24.3 µM (active)
same,AC50,[4],37.5 µM (active) and 29 µM (active)
same,outcome,[6],inactive
same,outcome,[7],inactive
same,outcome,[9],inactive
same,outcome,[10],inactive
same,outcome,[11],inactive
same,outcome,[12],inactive
same,outcome,[13],inactive
same,outcome,[15],inactive
same,outcome,[18],inactive
same,outcome,[16],inactive
same,outcome,[17],inactive
ClCC(Cl)CCl,outcome,[1],inactive
same,outcome,[2],inactive
same,outcome,[3],inactive
same,outcome,[5],inactive
same,outcome,[4],inactive
same,outcome,[6],inactive
same,outcome,[8],inactive
same,outcome,[10],inactive
same,outcome,[11],inactive
same,outcome,[12],inactive
same,outcome,[13],inactive
same,outcome,[14],inactive
same,outcome,[18],inactive
same,outcome,[16],inactive
same,outcome,[17],inactive
NNC(=S)NN,outcome,[1],inactive
same,outcome,[2],inactive
same,outcome,[3],inactive
same,outcome,[4],inactive
CCC(C)c1cccc(C(C)CC)c1O (stereo not drawn),outcome,[2],inactive
same,outcome,[3],inactive
same,outcome,[4],inactive
OCc1ccco1,outcome,[1],inactive
same,outcome,[5],inactive
same,outcome,[4],inactive
Oc1cccc2cccnc12,outcome,[2],inactive
same,outcome,[5],inactive
same,AC50,[6],27.2 µM (active)
same,outcome,[7],inactive
same,outcome,[8],inactive
same,outcome,[10],inactive
same,outcome,[11],inactive
same,outcome,[12],inactive
same,outcome,[13],inactive
same,outcome,[14],inactive
same,outcome,[15],inactive
same,outcome,[18],inactive
same,outcome,[16],inactive
same,outcome,[17],inactive
same,outcome,[19],inactive
O=C(O)C(F)(F)C(F)(F)C(F)(F)C(F)(F)C(F)(F)C(F)(F)F,outcome,[2],inactive
same,outcome,[3],inactive
same,outcome,[6],inactive
same,outcome,[7],inactive
same,outcome,[8],inactive
same,outcome,[9],inactive
same,outcome,[11],inactive
same,outcome,[12],inactive
same,outcome,[13],inactive
same,outcome,[15],inactive
same,outcome,[18],inactive
same,outcome,[16],inactive
same,outcome,[17],inactive
O=C(Cc1ccccc1)c1ccccc1,outcome,[1],inactive
same,outcome,[3],inactive
same,outcome,[4],inactive
Cc1cc(=O)[nH]o1,outcome,[3],inactive
same,outcome,[5],inactive
COc1ccc(C(O)(c2cncnc2)C2CC2)cc1 (stereo not drawn),outcome,[1],inactive
same,outcome,[5],inactive
same,outcome,[4],inactive
Cl/C=C\C[N+]12CN3CN(CN(C3)C1)C2,outcome,[1],inactive
same,outcome,[3],inactive
same,outcome,[4],inactive
CCCCC(CC)CO[N+](=O)[O-] (stereo not drawn),outcome,[1],inactive
same,outcome,[4],inactive
ClC1=C(Cl)[C@]2(Cl)[C@H]3[C@H]([C@H]4C=C[C@H]3C4)[C@@]1(Cl)C2(Cl)Cl,outcome,[2],inactive
same,outcome,[3],inactive
same,outcome,[5],inactive
same,outcome,[4],inactive
